Measurements as given in the supplement of paper PMC4100887.
± gives the standard deviation of the averaged measurements.

These compounds were tested on IMR-90 (assay: relative cell viability (ATPlite) vs untreated control (fraction); higher = less toxic). Details: 1 µM; 72 h.

SMILES	relative cell viability
O=c1cc(N2CCOCC2)oc2c1ccc1ccccc12 [DNA-PK Inhibitor II]	1 ± 0.061
COc1cc2ncnc(Nc3ccc(O)c(Br)c3)c2cc1OC [JAK3 Inhibitor II]	1.01 ± 0.09
N#Cc1cc([N+](=O)[O-])c2sc(C(N)=O)[n+]([O-])c2c1 [Polo-like Kinase Inhibitor II, BTO-1]	1.01 ± 0.12
O=C1C(Cl)=C(N2C(=O)CCC2=O)C(=O)c2ccccc21 [MEK Inhibitor II]	1.01 ± 0.11
OCC(O)CCO/N=C1\C(c2c(O)[nH]c3ccccc23)=Nc2ccccc21 (centres undefined) [Indirubin Derivative E804]	0.974 ± 0.098
CCCOc1ccc(/C=C2/SC(=O)NC2=O)cc1 [PIM1/2 Kinase Inhibitor VI]	0.916 ± 0.1
COc1nccc(-c2c(-c3ccc(F)cc3)ncn2C2CCC(O)CC2)n1 (centres undefined)	0.964 ± 0.038
Cc1nc(-c2ccccc2)c(-c2ccncc2)o1	1.02 ± 0.093
CC(C)[C@H](CO)Nc1nc(Nc2cccc(Cl)c2)c2ncn(C(C)C)c2n1 [Purvalanol A]	1.04 ± 0.11
COc1cc(Nc2ncc3ccn(-c4cccc(CCC#N)c4)c3n2)cc(OC)c1OC [Keratinocyte Differentiation Inducer]	1.02 ± 0.058
O=C1NCCc2[nH]c(-c3ccnc(-c4cnc5ccccc5c4)c3)cc21 [MK-2 Inhibitor III]	0.884 ± 0.11
CCCCCCCCCCCCCCCCn1cc[n+](Cc2ccccc2)c1C [eEF-2 Kinase Inhibitor, NH125]	0.948 ± 0.11
CC(C)n1cnc2c(NCc3ccccc3)nc(NCCCO)nc21 [Bohemine]	1.03 ± 0.066
O=C(Nc1ccc(-c2cn[nH]c2)cc1)C1COc2ccccc2O1 (centres undefined) [Rho Kinase Inhibitor V]	1.09 ± 0.066
O=[N+]([O-])c1ccc(-c2nc(-c3ccc(F)cc3)c(-c3ccncc3)[nH]2)cc1	1.05 ± 0.089
CCN(CC)CCNC(=O)c1c(C)[nH]c(/C=C2\C(=O)Nc3ccc(Cl)cc32)c1C	0.92 ± 0.082

SMILES	relative cell viability
O=C(Nc1cccc(Nc2nccc(Nc3cccc(C(F)(F)F)c3)n2)c1)C1CC1 [Aurora Kinase Inhibitor III]	0.892 ± 0.074
N#Cc1c(NC(=O)c2cccc3ccccc23)sc2c1CCCC2 [JNK Inhibitor IX]	0.97 ± 0.044
NC(=O)Nc1sc(-c2ccccc2)cc1C(N)=O [IKK-2 Inhibitor VI]	0.942 ± 0.1
CC(C)(C)c1ccc(S(=O)(=O)Nc2ccc(-n3ccnc3)cc2)cc1 [Stem-Cell Factor/c-Kit Inhibitor, ISCK03]	0.897 ± 0.068
Cc1ccc([N+](=O)[O-])cc1S(=O)(=O)N(C)/N=C/c1cnc2ccc(Br)cn12 [PI 3-Kα Inhibitor VIII]	0.166 ± 0.031
O=C1c2ccccc2-c2nc3nnnn3nc21 [PDK1/Akt/Flt Dual Pathway Inhibitor]	0.856 ± 0.069
CC[n+]1c(/C=C/N(C)c2ccccc2)n(-c2ccccc2)c2ccc(-c3nc4ccccc4s3)cc21 [Akt Inhibitor IV]	0.924 ± 0.1
O=C1Nc2ccc(Cl)cc2/C1=C/c1cc(Cl)c(O)c(Cl)c1 [PKR Inhibitor, Negative Control]	0.968 ± 0.089
O=C(c1cc2cc(O)ccc2[nH]1)c1cc2cc(O)ccc2[nH]1 [Flt-3 Inhibitor II]	1.04 ± 0.085
CSc1nc(-c2ccnc(NC(C)c3ccccc3)c2)c(-c2ccc(F)cc2)[nH]1 (centres undefined) [p38 MAP Kinase Inhibitor III]	1.03 ± 0.072
c1nc2c(NC3CCCCC3)nc(Nc3ccc(N4CCOCC4)cc3)nc2[nH]1 [Reversine]	0.936 ± 0.08
O=C1NC(=O)C(c2cn(CCCO)c3ncccc23)=C1c1cnccn1 [GSK-3b Inhibitor XI]	1.02 ± 0.054
N#CCCc1ccc2c(c1)-c1[nH]c3ccc([N+](=O)[O-])cc3c1CC(=O)N2 [Alsterpaullone, 2-Cyanoethyl]	1 ± 0.039
Brc1c(Br)c(Br)c2n[nH]nc2c1Br [Casein Kinase II Inhibitor I]	1 ± 0.059
CC[C@H](CO)Nc1nc(NCc2ccc(-c3ccccn3)cc2)c2ncn(C(C)C)c2n1 [CR8, (R)-Isomer]	0.297 ± 0.51
CN1C(=O)C(Cc2c[nH]c3ccccc23)NC1=S (centres undefined) [Necrostatin-1]	0.915 ± 0.058

These compounds were tested on K562 in the same assay as above. Details: 1 µM; 72 h.

SMILES	relative cell viability
O=c1cc(N2CCOCC2)oc2c1ccc1ccccc12 [DNA-PK Inhibitor II]	0.815 ± 0.041
COc1cc2ncnc(Nc3ccc(O)c(Br)c3)c2cc1OC [JAK3 Inhibitor II]	0.815 ± 0.037
N#Cc1cc([N+](=O)[O-])c2sc(C(N)=O)[n+]([O-])c2c1 [Polo-like Kinase Inhibitor II, BTO-1]	0.88 ± 0.081
O=C1C(Cl)=C(N2C(=O)CCC2=O)C(=O)c2ccccc21 [MEK Inhibitor II]	0.802 ± 0.089
OCC(O)CCO/N=C1\C(c2c(O)[nH]c3ccccc23)=Nc2ccccc21 (centres undefined) [Indirubin Derivative E804]	0.753 ± 0.058
CCCOc1ccc(/C=C2/SC(=O)NC2=O)cc1 [PIM1/2 Kinase Inhibitor VI]	0.972 ± 0.031
COc1nccc(-c2c(-c3ccc(F)cc3)ncn2C2CCC(O)CC2)n1 (centres undefined)	0.86 ± 0.11
Cc1nc(-c2ccccc2)c(-c2ccncc2)o1	0.835 ± 0.077
CC(C)[C@H](CO)Nc1nc(Nc2cccc(Cl)c2)c2ncn(C(C)C)c2n1 [Purvalanol A]	0.885 ± 0.065
COc1cc(Nc2ncc3ccn(-c4cccc(CCC#N)c4)c3n2)cc(OC)c1OC [Keratinocyte Differentiation Inducer]	0.173 ± 0.21
O=C1NCCc2[nH]c(-c3ccnc(-c4cnc5ccccc5c4)c3)cc21 [MK-2 Inhibitor III]	0.837 ± 0.085
CCCCCCCCCCCCCCCCn1cc[n+](Cc2ccccc2)c1C [eEF-2 Kinase Inhibitor, NH125]	0.506 ± 0.092
CC(C)n1cnc2c(NCc3ccccc3)nc(NCCCO)nc21 [Bohemine]	0.9 ± 0.074
O=C(Nc1ccc(-c2cn[nH]c2)cc1)C1COc2ccccc2O1 (centres undefined) [Rho Kinase Inhibitor V]	0.824 ± 0.075
O=[N+]([O-])c1ccc(-c2nc(-c3ccc(F)cc3)c(-c3ccncc3)[nH]2)cc1	0.774 ± 0.031
CCN(CC)CCNC(=O)c1c(C)[nH]c(/C=C2\C(=O)Nc3ccc(Cl)cc32)c1C	0.909 ± 0.062

SMILES	relative cell viability
O=C(Nc1cccc(Nc2nccc(Nc3cccc(C(F)(F)F)c3)n2)c1)C1CC1 [Aurora Kinase Inhibitor III]	0.892 ± 0.044
N#Cc1c(NC(=O)c2cccc3ccccc23)sc2c1CCCC2 [JNK Inhibitor IX]	0.143 ± 0.058
NC(=O)Nc1sc(-c2ccccc2)cc1C(N)=O [IKK-2 Inhibitor VI]	0.861 ± 0.097
CC(C)(C)c1ccc(S(=O)(=O)Nc2ccc(-n3ccnc3)cc2)cc1 [Stem-Cell Factor/c-Kit Inhibitor, ISCK03]	0.818 ± 0.096
Cc1ccc([N+](=O)[O-])cc1S(=O)(=O)N(C)/N=C/c1cnc2ccc(Br)cn12 [PI 3-Kα Inhibitor VIII]	0.763 ± 0.071
O=C1c2ccccc2-c2nc3nnnn3nc21 [PDK1/Akt/Flt Dual Pathway Inhibitor]	0.028 ± 0.0014
CC[n+]1c(/C=C/N(C)c2ccccc2)n(-c2ccccc2)c2ccc(-c3nc4ccccc4s3)cc21 [Akt Inhibitor IV]	0.169 ± 0.082
O=C1Nc2ccc(Cl)cc2/C1=C/c1cc(Cl)c(O)c(Cl)c1 [PKR Inhibitor, Negative Control]	0.848 ± 0.072
O=C(c1cc2cc(O)ccc2[nH]1)c1cc2cc(O)ccc2[nH]1 [Flt-3 Inhibitor II]	0.461 ± 0.026
CSc1nc(-c2ccnc(NC(C)c3ccccc3)c2)c(-c2ccc(F)cc2)[nH]1 (centres undefined) [p38 MAP Kinase Inhibitor III]	0.909 ± 0.024
c1nc2c(NC3CCCCC3)nc(Nc3ccc(N4CCOCC4)cc3)nc2[nH]1 [Reversine]	0.578 ± 0.048
O=C1NC(=O)C(c2cn(CCCO)c3ncccc23)=C1c1cnccn1 [GSK-3b Inhibitor XI]	0.915 ± 0.075
N#CCCc1ccc2c(c1)-c1[nH]c3ccc([N+](=O)[O-])cc3c1CC(=O)N2 [Alsterpaullone, 2-Cyanoethyl]	0.307 ± 0.05
Brc1c(Br)c(Br)c2n[nH]nc2c1Br [Casein Kinase II Inhibitor I]	0.952 ± 0.068
CC[C@H](CO)Nc1nc(NCc2ccc(-c3ccccn3)cc2)c2ncn(C(C)C)c2n1 [CR8, (R)-Isomer]	0.0971 ± 0.02
CN1C(=O)C(Cc2c[nH]c3ccccc23)NC1=S (centres undefined) [Necrostatin-1]	0.921 ± 0.1
